Only some compounds are listed: those with a hit (about 27% of all), similar ones and a draw of the others.
CYP2C19 inh: blockers of cytochrome P450 2C19 activity – biochemical, luminescence, ADME assay, primary screen; inhibition, % at 5 µM; AID 778, 2007; CYP2C19 Supersomes, luciferin-H EGE luminescence, 30 min; P33261; hit rate 21% among 96,000;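 active = CYP2C19 inhibition above a set limit at 5 µM in the primary screen, cut at about 50% in these data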;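 also: plate controls were negative control wells for no effect and 2.5 mM tranylcypromine positive control for full effect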
CYP2C9 activ: human CYP2C9 activators, primary screen, biochemical, luminescence; recombinant CYP2C9, luciferin-H conversion; stronger effect = higher value; factor 1 = untreated enzyme, 0 = blocked; hit rate 1.4% among 96,000; Cytochrome P450 2C9 (Homo sapiens), P11712; activation factor at 5 µM;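 active = activation factor of 2 or more for CYP2C9 at a 5 µM dose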;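 also: 0 = sulfaphenazole-blocked wells and 1 = vehicle-only wells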
Target sequence (P11712 whole entry, looked up): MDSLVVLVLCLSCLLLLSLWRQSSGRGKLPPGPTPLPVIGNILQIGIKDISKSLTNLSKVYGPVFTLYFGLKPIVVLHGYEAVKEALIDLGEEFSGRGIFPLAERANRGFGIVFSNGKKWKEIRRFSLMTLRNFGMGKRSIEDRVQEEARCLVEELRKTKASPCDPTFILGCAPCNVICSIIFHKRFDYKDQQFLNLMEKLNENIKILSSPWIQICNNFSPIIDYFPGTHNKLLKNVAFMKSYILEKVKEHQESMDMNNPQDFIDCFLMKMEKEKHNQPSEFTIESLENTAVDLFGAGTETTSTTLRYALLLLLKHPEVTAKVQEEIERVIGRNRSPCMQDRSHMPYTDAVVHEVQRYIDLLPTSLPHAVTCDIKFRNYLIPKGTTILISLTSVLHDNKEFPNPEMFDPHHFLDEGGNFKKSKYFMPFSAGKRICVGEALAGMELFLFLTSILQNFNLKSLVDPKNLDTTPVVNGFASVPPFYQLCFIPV
EphB4 ephrin blk: EphB4-ephrin-B2 interaction antagonists, primary screen, biochemical, TNYL-RAW peptide probe, fluorescence polarization; hit rate 0.15% among 97,000; EphB4 LBD / TNYL-RAW-Alexa532 peptide; inhibition, % at 7 µM; Ephrin type-B receptor 4 (Homo sapiens), P54760;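 active = inhibition above the screen-wide mean inhibition plus 3 SD, cut at about 15% in these data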;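 also: 0% = DMSO wells and 100% = excess unlabeled TNYL-RAW peptide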
CYP2C19 act: human CYP2C19 activators, primary screen, biochemical, luminescence; Cytochrome P450 2C19 (Homo sapiens), P33261; AID 1025, 2008; 96,000 tested, under 10 active; activation factor at 5 µM; recombinant CYP2C19, luciferin-H EGE luminescence; stronger effect = higher value; 0 = fully inhibited enzyme, 1 = untreated enzyme;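 active = activation factor of at least 2 at 5 µM in the primary screen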;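 also: 0 = wells with 2.5 mM tranylcypromine and 1 = vehicle-only wells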
CYP2C9 inhib: blockers of cytochrome P450 2C9 activity – biochemical, luminescence, ADME assay, primary screen; inhibition, % at 5 µM; hit rate 20% among 96,000; CYP2C9 Supersomes, luciferin-H conversion; P11712;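 active = blocking of liver enzyme CYP2C9 beyond about 50% at 5 µM, limit read from the data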
* hit, by the source's call; . = not tested or not shown.

SMILES	CYP2C19 inh	CYP2C9 activ	EphB4 ephrin blk	CYP2C19 act	CYP2C9 inhib
COc1ccc(-c2nc3n(n2)C(c2cccnc2)C(C(N)=O)=C(C)N3)cc1 (stereo not drawn)	.	.	7.8	.	.
O=C1CN(Cc2ccccc2)C(=NCc2ccco2)S1	90.0*	0	0.3	0.1	97.2*
CCOC(=O)C(C)Sc1nc2c(c(=O)[nH]c(=O)n2C)n1Cc1ccc(Cl)cc1 (stereo not drawn)	10.9	0.8	.	0.9	20.3
Cc1ccccc1NC1=NC(C)(C)N=C(N)N1	-0.6	1	2.1	1	-3.5
O=C(CCN1C(=O)c2ccccc2C1=O)Nc1sc2c(c1C(=O)NCc1ccco1)CCCC2	75.9*	0.1	-4.2	0.2	92.1*
O=C(NCCC1=CCCCC1)C(=O)NCc1ccccc1Cl	2.3	0.9	2.7	1	12.7
CCCOC(=O)C1=C(C)NC2=C(C(=O)CCC2)C1c1cccs1 (stereo not drawn)	78.2*	0.3	-1.3	0.2	71.4*
CCOC(=O)CNC(=O)CSc1nc2nc(C)c(Br)cc2[nH]1	60.0*	0.4	-0.3	0.4	60.8*
CC(NS(=O)(=O)c1ccc(CCC(=O)NCC2CCCO2)cc1)c1ccccc1 (stereo not drawn)	.	.	-7.1	.	.
COCCn1c(SCC(=O)Nc2sccc2C(N)=O)nc2cc(Cl)ccc2c1=O	45.3	0.4	2.9	0.5	60.5*
C=CCNC(=O)NC(=O)COC(=O)CCCSc1nc2ccccc2[nH]1	16.3	1.2	-4.1	0.8	-19.7
CCC(C(=O)O/N=C(\N)c1cccc(C)c1)c1ccccc1 (stereo not drawn)	11.8	0.8	-13.8	0.9	23.1
Cc1ccc(S(=O)(=O)N2CN(Cc3ccco3)c3nc4ccccc4nc32)cc1	75.5*	0.1	3.5	0.2	90.0*
N#CC1=C(N)SC2(CCCCC2)SC1c1ccccc1 (stereo not drawn)	34.9	0.9	-1.1	0.7	9.4
CC(CCc1ccccc1)NC(=O)/C=C/c1ccccc1 (stereo not drawn)	51.7*	0.5	-0.1	0.5	45.9
CCOC(=O)N1CCC(N2C(=O)c3ccccc3C2Nc2c(C)cccc2C)CC1 (stereo not drawn)	95.3*	0.1	0.1	0	94.3*
CCSc1cc(C2C(C#N)=C(N)OC(C)=C2C(=O)OC)c(C)o1 (stereo not drawn)	89.5*	0.2	0.1	0.1	81.1*

Screening results deposited in PubChem BioAssay by several laboratories.
